HGIII-sPLA2 inh = human group III sPLA2 inhibitors, primary screen, biochemical, QFRET, BODIPY PC-A2 liposome substrate; QFRET BODIPY PC-A2 liposome hydrolysis, fluorescence; AID 743126, 2013; inhibition, % at 12.2 µM; 0.56% of 370,000 active;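 active = inhibition above mean plus 3 SD of compounds lying within the high and low control bounds, cut at about 19% in these data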;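 note: 0% = median of test compound wells and 100% = no enzyme DMSO wells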
ADAM17 inh = ADAM17 inhibitors, primary screen, biochemical, QFRET; Disintegrin and metalloproteinase domain-containing protein 17 (Homo sapiens), P78536; recombinant ADAM17, EDANS/DABCYL FRET peptide cleavage; inhibition, % at 6.95 µM; 0.83% of 370,000 active; AID 720648, 2013;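 active = inhibition above the mean of compounds lying between control limits plus 3 SD, set per campaign, cut at about 8.5% in these data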;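 note: 0% = DMSO-only wells as the low control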
PLC-gamma1 inh = PLC-gamma1 enzyme inhibitors, primary screen, biochemical, fluorescence, purified enzyme | 1-phosphatidylinositol 4,5-bisphosphate phosphodiesterase gamma-1 (Homo sapiens), P19174 | fluorogenic substrate | inhibition, % at 12.2 µM | 0.84% of 370,000 active; in the data active = inhibition above about 9.5%
proKLK7 act = proKLK7 zymogen activators, primary screen, biochemical, fluorescence intensity. Kallikrein-7 (Homo sapiens), P49862. purified proKLK7, EDANS-DABCYL substrate fluorescence; 100% is mature enzyme control, 0% vehicle. activation, % at 7 µM. 0.9% of 370,000 active. AID 652039, 2013;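 active = activation above the mean of all tested compounds plus 3 SD, computed per campaign excluding outliers beyond control limits, cut at about 13% in these data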
PLC-beta3 inh = human PLC-beta3 inhibitors, primary screen, biochemical, fluorescence | 1-phosphatidylinositol 4,5-bisphosphate phosphodiesterase beta-3 (Homo sapiens), Q01970 | Purified PLC-beta3, fluorogenic substrate | inhibition, % at 12.2 µM | 0.18% of 370,000 active;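 note: 0% = median of compound wells on plate and 100% = full blocker control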
ADAM10 inh = human ADAM10 inhibitors, primary screen, biochemical, QFRET, HTS | Disintegrin and metalloproteinase domain-containing protein 10 (Homo sapiens), O14672 | recombinant ADAM10, EDANS/DABCYL FRET peptide cleavage, 3 h | inhibition, % at 7 µM | 0.62% of 370,000 active;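 active = inhibition above a per-campaign cutoff equal to the mean of compounds falling between control-based bounds plus 3 SD, cut at about 20% in these data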;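 note: 0% = DMSO wells while the 100% control is not disclosed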
Target sequence (O14672 214-748 limits assumed): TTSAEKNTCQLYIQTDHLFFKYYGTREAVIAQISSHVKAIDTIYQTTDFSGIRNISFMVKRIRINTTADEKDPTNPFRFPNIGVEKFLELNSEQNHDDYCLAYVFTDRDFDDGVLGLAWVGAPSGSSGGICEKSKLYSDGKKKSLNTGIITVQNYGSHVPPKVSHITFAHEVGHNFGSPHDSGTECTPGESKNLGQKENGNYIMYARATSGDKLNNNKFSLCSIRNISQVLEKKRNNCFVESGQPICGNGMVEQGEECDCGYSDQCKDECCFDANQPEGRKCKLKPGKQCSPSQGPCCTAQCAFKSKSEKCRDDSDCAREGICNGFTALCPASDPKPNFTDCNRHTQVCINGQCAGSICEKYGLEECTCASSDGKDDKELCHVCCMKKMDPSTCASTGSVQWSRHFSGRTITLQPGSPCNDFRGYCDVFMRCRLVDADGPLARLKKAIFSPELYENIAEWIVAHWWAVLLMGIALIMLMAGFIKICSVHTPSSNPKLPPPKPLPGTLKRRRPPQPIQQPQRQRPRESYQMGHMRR
PLCg1 ctr = PLC-gamma1 enzyme inhibitors, counter-screen for PLC-beta3 inhibitor project, biochemical, fluorescence; 3.1% of 3,300 active; purified PLC-gamma1, fluorogenic substrate; inhibition, % at 12.3 µM; shares compounds with PLC-gamma1 inh; in the data active = inhibition above about 9.5%
PLCb3 confirm = PLC-beta3 inhibitor confirmation, biochemical, fluorescence, purified enzyme | shares compounds with PLC-gamma1 inh | fluorogenic substrate fluorescence | inhibition, % at 12.3 µM | 1% of 3,300 active | AID 743261, 2014
Starred values were filed as active, the others as inactive; i = inactive; · = no result shown. Compounds with a hit are over-represented: about 3.4% of the library has one in this group of screens. Cut-off read from the data, not from the text of the source, unless noted: active = inhibition above about 11%; inactive = the rest.

SMILES	HGIII-sPLA2 inh	ADAM17 inh	PLC-gamma1 inh	proKLK7 act	PLC-beta3 inh	ADAM10 inh	PLCg1 ctr	PLCb3 confirm
COc1ccc(C2=CC(=O)C[C@H](c3ccc(F)cc3)C2)cc1OC	-15	-7	-226	-1	-350	-36	·	·
Oc1cccc(C(O)CNCc2ccc(OCc3ccc(Cl)cc3Cl)cc2)c1 (centres undefined)	-22	-19	1	0	-3	-54	·	·
FC(F)(F)c1cc(CCN2CCNC[C@@H]2c2ccccc2)cc(C(F)(F)F)c1	14	-5	-4	-1	-5	-3	·	·
Cc1ccc(S(=O)(=O)N2CCN(C(=O)COC(=O)Cc3ccc(F)cc3)CC2)c(C)c1	-7	1	-2	0	-6	-2	·	·
Cc1nn(CC(=O)N2CCCC2)c(=O)c2nn(-c3ccccc3)c(C)c12	8	-1	3	0	12*	-3	-4	1
CN(C)c1ncnc2c1ncn2[C@H]1CN(CCN2CCOCC2)C[C@@H](CO)O1	14	4	11*	0	6	8	0	0
COc1cc(/C=N/NC(=S)NC2CC3C=CC2C3)cc(OC)c1OC (centres undefined)	12	5	2	1	-6	7	·	·
CCOc1ccccc1N(C)C(=O)c1cn(C)c(=O)c2ccccc12	5	-1	5	-1	-2	-1	·	·
CC(CCc1ccccc1)NC(=O)c1cccs1 (centres undefined)	4	0	4	-1	12*	12	-2	1
COC(=O)c1ccc(CSc2nnc(C)s2)cc1	3	5	3	0	11*	6	-3	0
CC(C)CCNC(=O)NC(=O)COC(=O)CCN=C1NS(=O)(=O)c2ccccc21	3	6	11*	0	-2	-3	-8	-1
Cc1onc(-c2ccccc2)c1CNS(=O)(=O)c1cccc(Cl)c1	-12	5	11*	1	6	11	-6	1
O=C1NC(c2ccccc2)=NC1(NS(=O)(=O)c1ccccc1)C(F)(F)F (centres undefined)	3	8	3	1	11*	7	-2	1
OCC[C@H]1C[C@H](O)[C@@H](O)[C@]2(CCCc3ccccc3O2)O1	-2	4	0	0	11*	14	5	4
CCOC(=O)c1sc(=S)n(-c2ccccc2)c1N	7	-7	-1	0	-2	-3	·	·
Cc1[nH]n(S(=O)(=O)Cc2ccccc2)c(=O)c1N=Nc1ccccc1Cl	7	1	12*	0	1	9	2	5
CC(=O)Nc1ccc(NS(=O)(=O)c2cc(Cl)ccc2Cl)cc1	4	3	9.7*	0	-4	4	-3	0
O=C1C=C(NCCc2cc(Br)c(O)c(Br)c2)C(=O)c2ncccc21	-8	4	12*	1	6	-2	7	1
COc1ccc(N2C(=O)c3n[nH]c(C)c3C2c2ccc(F)cc2)cc1 (centres undefined)	5	-5	3	0	0	-15	·	·
O=C(C(=O)N1CCC(CNS(=O)(=O)c2cccc3ccccc23)CC1)c1cccs1	-31	0	-2	0	-1	2	·	·
Cc1ccc(-c2cc(C(=O)OC3CCOC3=O)c3ccccc3n2)c(C)c1 (centres undefined)	-2	1	-8	1	-17	-2	·	·
CC(=O)Nc1cccc(NC(=O)c2ccccc2Cl)c1	5	1	7	0	6	2	·	·
CCCC1/C(=N/O)CC(c2ccccc2)NC1c1ccccc1 (centres undefined)	18	3	10*	0	10	12	4	4
Cn1c(=O)c2c(ncn2CCC(=O)N/N=C/c2ccccc2)n(C)c1=O	6	2	11*	0	11*	3	-5	-1
COc1ccc(NC(=O)N(C)C[C@H]2Oc3ccc(NC(=O)Nc4c(C)noc4C)cc3C(=O)N([C@H](C)CO)C[C@@H]2C)cc1	1	-6	0	1	0	-13	·	·
SMILES	HGIII-sPLA2 inh	ADAM17 inh	PLC-gamma1 inh	proKLK7 act	PLC-beta3 inh	ADAM10 inh	PLCg1 ctr	PLCb3 confirm
O=C(NCC1CCCO1)c1nnc(Cc2ccc(F)cc2)o1 (centres undefined)	4	2	11*	0	7	9	-9	-5
COc1cccc(NC(=O)CC2SC(=Nc3ccccc3)NC2=O)c1 (centres undefined)	-28	-1	0	0	1	-3	·	·
O=c1[nH]ncc(NCc2ccc(Cl)cc2)c1Cl	5	3	3	0	8	5	·	·
COc1ccc(-c2c(-c3ccccc3OC)sc3ccccc23)cc1F	-4	-20	-26	-29	-32	-104	·	·
O=C1c2ccccc2C(=O)N1Cc1nc2ccccc2c(=O)n1CCCn1ccnc1	2	7	12*	0	7	12	-10	-1
Cc1ccc(-c2c[n+](CC(=O)Nc3nc(-c4ccccc4)cs3)c3n2CCC3)cc1	-19	6	12*	0	11*	6	4	3
CSCCC(NC(=O)OCc1ccccc1)C(=O)NCc1cccnc1 (centres undefined)	15	-7	9.8*	0	-5	-7	-2	-3
CCc1cc(=O)[nH]c(-n2[nH]c(-c3ccccc3)cc2=O)n1	-3	-6	-6	0	-8	-7	·	·
Cc1ccc(SCc2cc(=O)n(C)[nH]2)cc1	-3	1	11*	0	6	2	-2	-3
Cc1ccc2c(c1)COc1c3ccc(C(=O)NC(C)C)cc3nn1-2	-2	-80	-93	7	-155	-301	·	·
COCCNc1nc(NCc2ccccc2OC)c2sccc2n1	-7	-3	-1	0	1	-15	·	·
CCCCCCC1CC(CSC(=N)N)OC1=O (centres undefined)	10	5	11*	0	6	12	7	0
O=C(Cc1ccc(Cl)cc1)NN1C(=O)c2ccccc2C1=O	6	6	11*	0	4	9	-9	0
CC(=O)Nc1ccc(S(=O)(=O)NCC(=O)OCC(=O)N2CCc3ccccc32)cc1	2	8	13*	0	1	7	-9	-6
CCN(CC)c1ccc(C=Nn2c(-c3cc(C)[nH]n3)n[nH]c2=S)cc1	7	-1	0	1	-5	-17	·	·

Source: PubChem BioAssay
